{"source": "the supplement of paper PMC6953052", "note": "The full ranking holds about 1,700 compounds; the median of “fraction of GFP-LC3-positive cells (≥5 vesicles/cell)” is about 0.43, and the highest 2% start at about 0.81. What follows is part of a selection rich in the highest values, with near analogues and random picks from the rest.", "data": [{"system": "CbCln3 Δex7/8/Δex7/8 GFP-LC3 cerebellar neuronal cells", "assay": "fraction of GFP-LC3-positive cells (≥5 vesicles/cell); higher = more autophagosome accumulation", "method_in_brief": "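In 384-well plates at 2 × 10^3 cells per well, GFP-LC3-expressing wild-type or mutant CbCln3 cerebellar cells took ~50 nL of compound in DMSO by pin transfer, in duplicate, for 24 h at 33 °C. Staining with Hoechst 33342 and LysoTracker Red over the final 30 min preceded fixation in 3.2% PFA and imaging of three fields per well at 10×. CellProfiler then counted GFP-LC3 vesicles in each cell, and out-of-focus images were dropped before the fraction of cells with 5 or more vesicles was averaged over duplicates.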", "values": [{"smiles": "COc1c(C=O)c(O)cc2c1C(=O)c1ccccc1C2=O", "note": "[damnacanthal]", "fraction of GFP-LC3-positive cells": 0.173}, {"smiles": "O.Oc1cc(O)c2c(c1)OC(c1ccc(O)c(O)c1)C(O)C2", "note": "(racemic) [Catechin-(+,-) hydrate]", "fraction of GFP-LC3-positive cells": 0.337}, {"smiles": "CC/C=C\\C[C@H](O)/C=C/C=C\\C/C=C\\C/C=C\\CCCC(=O)O", "fraction of GFP-LC3-positive cells": 0.434}, {"smiles": "CCCCCCCC/C=C/CCCCCCCCC(=O)O", "note": "[10(E)-Nonadecenoic acid]", "fraction of GFP-LC3-positive cells": 0.516}, {"smiles": "CCCCCCCC/C=C/CCCCCCCCC(=O)O", "note": "[10(Z)-Nonadecenoic acid]", "fraction of GFP-LC3-positive cells": 0.551}, {"smiles": "NC[C@H]1O[C@H](O[C@H]2[C@H](O)[C@@H](O[C@H]3O[C@H](CO)[C@@H](O)[C@H](N)[C@H]3O)[C@H](N)C[C@@H]2N)[C@H](N)C[C@@H]1O", "note": "[Tobramycin]", "fraction of GFP-LC3-positive cells": 0.5}, {"smiles": "COc1cc(N)c(Cl)cc1C(=O)NC1CCN(Cc2ccccc2)CC1.O=C(O)/C=C\\C(=O)O", "note": "[Clebopride maleate]", "fraction of GFP-LC3-positive cells": 0.506}, {"smiles": "CC(C(O)c1ccc(O)cc1)N1CCC(Cc2ccccc2)CC1.O=C(O)C(O)C(O)C(=O)O", "note": "(configuration not stated) [Ifenprodil tartrate]", "fraction of GFP-LC3-positive cells": 0.481}, {"smiles": "Cl.Fc1ccc([C@@H]2CCNC[C@H]2COc2ccc3c(c2)OCO3)cc1", "note": "[Paroxetine Hydrochloride]", "fraction of GFP-LC3-positive cells": 0.5}, {"smiles": "Nc1ccc(S(=O)(=O)Nc2ccc(Cl)nn2)cc1", "note": "[Sulfachloropyridazine]", "fraction of GFP-LC3-positive cells": 0.368}, {"smiles": "CC1CNc2c(cccc2S(=O)(=O)N[C@@H](CCCNC(=N)N)C(=O)N2CC[C@@H](C)C[C@@H]2C(=O)O)C1", "note": "(some centres not stated) [Argatroban]", "fraction of GFP-LC3-positive cells": 0.486}, {"smiles": "CCCCC[C@H](O)/C=C/C=C/C=C/[C@@H](O)C/C=C\\CCCC(=O)O", "note": "[8(S),15(S)-DiHETE all trans]", "fraction of GFP-LC3-positive cells": 0.456}, {"smiles": "CCN(CC)CCOC(=O)c1ccc(N)cc1.Cl", "note": "[Procaine hydrochloride]", "fraction of GFP-LC3-positive cells": 0.483}, {"smiles": "C[C@]12C=CC(=O)C=C1CC[C@@H]1[C@@H]2[C@@H](O)C[C@@]2(C)[C@H]1CC[C@]2(O)C(=O)CO", "note": "[Prednisolone]", "fraction of GFP-LC3-positive cells": 0.183}, {"smiles": "CCCCOc1ccc(C(=O)CCN2CCCCC2)cc1.Cl", "note": "[Dyclonine hydrochloride]", "fraction of GFP-LC3-positive cells": 0.322}, {"smiles": "NC(=O)c1cc[n+](CC2=C(C(=O)[O-])N3C(=O)[C@@H](NC(=O)[C@@H](c4ccccc4)S(=O)(=O)[O-])[C@H]3SC2)cc1.[Na+]", "note": "[Cefsulodin sodium salt]", "fraction of GFP-LC3-positive cells": 0.367}, {"smiles": "CC1(C)[C@@H](OC(=O)CCC(=O)[O-])CC[C@]2(C)[C@H]3C(=O)C=C4[C@@H]5C[C@@](C)(C(=O)[O-])CC[C@]5(C)CC[C@@]4(C)[C@]3(C)CC[C@@H]12.[Na+].[Na+]", "note": "[Carbenoxolone disodium salt]", "fraction of GFP-LC3-positive cells": 0.269}, {"smiles": "CCCCCCCCCCCCCCCCCCc1ccc(C(=O)/C=C/C(=O)O)cc1", "fraction of GFP-LC3-positive cells": 0.48}, {"smiles": "COC(=O)Nc1nc2cc(Sc3ccccc3)ccc2[nH]1", "note": "[Fenbendazole]", "fraction of GFP-LC3-positive cells": 0.648}, {"smiles": "CCCSc1ccc2[nH]c(NC(=O)OC)nc2c1", "note": "[Albendazole]", "fraction of GFP-LC3-positive cells": 0.899}, {"smiles": "CCCCCCCCCCCCCCCC(=O)NCCc1ccc(O)c(O)c1", "note": "[Palmitoyl dopamine]", "fraction of GFP-LC3-positive cells": 0.456}, {"smiles": "CCCCc1ccc2[nH]c(NC(=O)OC)nc2c1", "note": "[Parbendazole]", "fraction of GFP-LC3-positive cells": 0.927}, {"smiles": "COC(=O)Nc1nc2cc(SC(C)C)ccc2[nH]1", "note": "[Methiazole]", "fraction of GFP-LC3-positive cells": 0.836}, {"smiles": "NCc1ccccc1CC(=O)N[C@@H]1C(=O)N2C(C(=O)O)=C(CSc3nnnn3CC(=O)O)CS[C@H]12", "note": "[Ceforanide]", "fraction of GFP-LC3-positive cells": 0.519}, {"smiles": "CC1CCc2cc(F)cc3c(=O)c(C(=O)O)cn1c23", "note": "(configuration not stated) [Flumequine]", "fraction of GFP-LC3-positive cells": 0.273}, {"smiles": "CC1/C=C/C=C/CC/C=C/C=C/C=C/C=C/C(O[C@@H]2O[C@H](C)[C@@H](O)[C@H](N)[C@@H]2O)CC(O)C(C(=O)O)C(O)CC(=O)CC(O)C(O)CCC(O)CC(O)CC(O)CC(=O)OC(C)C(C)C1O", "note": "(some centres not stated) [Nystatine]", "fraction of GFP-LC3-positive cells": 0.294}, {"smiles": "CC(=O)OCOC(=O)CN(CC(=O)OCOC(C)=O)c1ccccc1OCCOc1ccccc1N(CC(=O)OCOC(C)=O)CC(=O)OCOC(C)=O", "fraction of GFP-LC3-positive cells": 0.851}, {"smiles": "CC(=O)Oc1ccccc1C(=O)Oc1ccccc1C(=O)O", "note": "[Acetylsalicylsalicylic acid]", "fraction of GFP-LC3-positive cells": 0.354}, {"smiles": "COc1cc2nc(N3CCN(C(=O)C4CCCO4)CC3)nc(N)c2cc1OC.Cl", "note": "(configuration not stated) [Terazosin hydrochloride]", "fraction of GFP-LC3-positive cells": 0.396}, {"smiles": "COc1cc2nc(N3CCN(C(=O)c4ccco4)CC3)nc(N)c2cc1OC.Cl", "note": "[Prazosin hydrochloride]", "fraction of GFP-LC3-positive cells": 0.669}, {"smiles": "COc1cc2nc(N3CCN(C(=O)c4ccco4)CC3)nc(N)c2cc1OC", "note": "[prazocin]", "fraction of GFP-LC3-positive cells": 0.931}, {"smiles": "CCCCC/C=C\\C/C=C\\C=C\\[C@@H](O)C/C=C\\CCCC(=O)O", "fraction of GFP-LC3-positive cells": 0.479}, {"smiles": "Nc1nc2c(ncn2COCCO)c(=O)[nH]1", "note": "[Acyclovir]", "fraction of GFP-LC3-positive cells": 0.421}, {"smiles": "Nc1nc2[nH]nnc2c(=O)[nH]1", "note": "[Azaguanine-8]", "fraction of GFP-LC3-positive cells": 0.845}, {"smiles": "CCCOc1ccccc1-c1nc2[nH]nnc2c(=O)[nH]1", "note": "[zaprinast]", "fraction of GFP-LC3-positive cells": 0.222}, {"smiles": "CN(C)CCOC(c1ccccc1)c1ccccc1.Cl", "note": "[Diphenhydramine hydrochloride]", "fraction of GFP-LC3-positive cells": 0.531}, {"smiles": "CCCCC[C@H](O)/C=C/C=C\\C/C=C\\CCCCC(=O)O", "fraction of GFP-LC3-positive cells": 0.403}]}]}
